The results in this text go back to PubChem BioAssay AID1259350 (ICCB-Longwood Screening Facility, Harvard Medical School, 2017).

This is one part of the list. Activity calls are given as the source filed them.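 Rule for the calls: active = inhibition score of 15 or more, meaning 100 minus mean polarization as percent of control over three replicates; inactive = the rest.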

For this assay, the target named is Guanine nucleotide-binding protein G(i) subunit alpha-3 (Rattus norvegicus) (UniProt P08753). Kind of assay: inhibitors of GIV peptide binding to Galpha-i3, confirmation, biochemical, fluorescence polarization, FITC-GIV peptide, rat Galphai3 (AID 1259350).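 Note: lower mP means peptide displaced from Galphai3 so more inhibition.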 Conditions: at 100 µM, hits give low values.
Guanine nucleotide-binding protein G(i) subunit alpha-3 (Rattus norvegicus), sequence (P08753 whole entry, looked up): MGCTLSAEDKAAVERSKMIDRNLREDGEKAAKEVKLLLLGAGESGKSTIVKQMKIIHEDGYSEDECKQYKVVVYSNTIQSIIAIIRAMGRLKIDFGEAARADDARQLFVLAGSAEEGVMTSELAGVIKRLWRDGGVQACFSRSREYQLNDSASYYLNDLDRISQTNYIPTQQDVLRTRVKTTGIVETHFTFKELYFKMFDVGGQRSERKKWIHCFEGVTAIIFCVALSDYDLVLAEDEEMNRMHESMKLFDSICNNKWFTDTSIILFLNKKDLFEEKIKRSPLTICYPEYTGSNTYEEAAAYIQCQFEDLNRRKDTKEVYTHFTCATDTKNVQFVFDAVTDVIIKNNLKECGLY
Take `COc1ccc(Nc2cc(C(=O)NCCCN(C)c3ccccc3)c3ccccc3n2)c(OC)c1`: the fluorescence polarization is 84 mP (inactive).

For the compound `N#CC(C#N)=C(C#N)/C=C/n1c2ccccc2c2ccccc21`, the fluorescence polarization is 50.6 mP (active).

In the case of `N#CSc1cc(SC#N)c(N)nc1N`, the fluorescence polarization is 25.2 mP (active).

Regarding `O=C(NN=c1c(=O)c2ccccc2c1=O)c1ccncc1`, the fluorescence polarization was 66.7 mP (inactive).

With `CCOc1cc(/C=C2/C(=O)N(c3nn[nH]n3)N=C2C)cc(Cl)c1OCC`, the fluorescence polarization was 69.8 mP (inactive).

As for `COc1ccc(N=Nc2c(-c3ccc(OC)cc3)[nH]oc2=O)cc1`, the fluorescence polarization is 72.7 mP (inactive).

Take `COC(=O)Cn1nc2c(-c3nc(-c4ccc(Cl)cc4)no3)cccn2c1=O`: the fluorescence polarization was 83.1 mP (inactive).

Turning to `O=C(O)c1cc(NS(=O)(=O)c2ccc3c(c2)CCCC3)cnc1N1CCOCC1`, the fluorescence polarization was 43 mP (active).

As for `Cc1nn(-c2ccccc2)c2sc(-c3noc(-c4ccccc4F)n3)cc12`, the fluorescence polarization is 78.5 mP (inactive).

`CC(=O)Nc1ccc(Nc2c3c4c(cccc4[nH]c2=O)C(=O)c2ccccc2-3)cc1`: the fluorescence polarization was 39.3 mP (active).

As for `COc1ccccc1N1C(=O)/C(=C/c2ccc(Cl)cc2)C=C1c1ccccc1`, the fluorescence polarization was 77.8 mP (inactive).

As to `O=C(O)CCC(C(=O)O)N1C(=O)/C(=C\c2ccco2)SC1=S` (centres undefined), the fluorescence polarization was 41.8 mP (active).

For `CCC(=O)N1CCc2cc(N3CC(C(=O)N4CCN(C(C)C)CC4)CC3=O)ccc21` (centres undefined), the fluorescence polarization is 64.3 mP (active).

On to `CC(=O)Oc1cccc2c1C(=O)C=CC2=O`, for which the fluorescence polarization is 73.2 mP (inactive).

`CCOC(=O)C1=C(C)N(c2ccc(OC)cc2)C(=O)/C1=C\c1ccco1`: the fluorescence polarization was 77.8 mP (inactive).

Consider `Cn1cccc1/C=C1\C(=O)NC(=S)N(c2ccccc2)C1=O`, for which the fluorescence polarization is 51.3 mP (active).

Take `Cc1ccc(N2C(=O)/C(=C/c3ccc(OCC(=O)O)c(Br)c3)C(=O)NC2=S)cc1`: the fluorescence polarization is 60.7 mP (active).

On to `CCOC(=O)c1nc2cc(C)c(C)cc2nc1NC1CCCCC1`, for which the fluorescence polarization was 88.9 mP (inactive).

For `O=C(O)c1c2ccccc2[nH]c2c1oc1cc(=O)ccc12`, the fluorescence polarization is 71.6 mP (inactive).

In the case of `Cc1ccc(NC(=O)c2nc[nH]c2C(=O)N2CCCCC2)c(C(=O)c2ccccc2)c1`, the fluorescence polarization was 54.4 mP (active).

On to `COC1=C(N2CCOCC2)C(=O)c2ccccc2C1=O`, for which the fluorescence polarization is 68 mP (inactive).

As to `CC1=NOC(=O)C1C(c1cccc(Br)c1)c1c(C)[nH]n(-c2ccccc2)c1=O` (centres undefined), the fluorescence polarization is 37.2 mP (active).

As to `Cc1ccc(C(=O)N2CCc3cc(CNC(=O)c4ccc(Br)cc4)ccc32)cc1`, the fluorescence polarization is 85.2 mP (inactive).

In the case of `COc1ccccc1CNc1ncc2nc(-c3ccccc3)oc2n1`, the fluorescence polarization was 63.8 mP (inactive).
